The values below come from PubChem BioAssay (EPA / NIEHS).

For assay [1], the target named is human Retinoid X Receptor beta (RXRb), RXRB (gene 6257) (UniProt P28702). The assay is described as follows: ATG_RXRb_TRANS: Attagene TRANS-FACTORIAL HepG2 Assay for human Retinoid X Receptor beta (RXRb) (AID 2283013; active means hit-call score of the fitted dose curve at least 0.9, where 1 is the maximum). The procedure, abridged: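 Multiplexed TRANS reporter assay in HepG2; 24 h dosing; reporter mRNA by RT-PCR/CE fluorescence; gain-of-signal relative to DMSO.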
Sequence of human Retinoid X Receptor beta (RXRb), RXRB (gene 6257) (P28702 whole entry, looked up): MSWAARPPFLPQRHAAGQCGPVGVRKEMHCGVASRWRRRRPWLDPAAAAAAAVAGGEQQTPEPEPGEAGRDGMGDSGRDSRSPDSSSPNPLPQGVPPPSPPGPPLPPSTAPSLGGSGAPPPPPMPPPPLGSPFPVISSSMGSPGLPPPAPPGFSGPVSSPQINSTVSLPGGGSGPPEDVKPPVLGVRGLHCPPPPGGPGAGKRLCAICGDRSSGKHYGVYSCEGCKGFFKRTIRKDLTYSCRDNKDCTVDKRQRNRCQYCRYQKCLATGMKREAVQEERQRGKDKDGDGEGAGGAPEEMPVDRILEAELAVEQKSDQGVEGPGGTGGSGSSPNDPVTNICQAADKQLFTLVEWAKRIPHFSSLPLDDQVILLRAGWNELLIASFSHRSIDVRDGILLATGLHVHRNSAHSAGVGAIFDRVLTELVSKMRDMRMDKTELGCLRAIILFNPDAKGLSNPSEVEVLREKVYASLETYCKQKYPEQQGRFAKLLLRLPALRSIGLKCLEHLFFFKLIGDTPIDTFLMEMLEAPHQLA

Read-out in assay [2]: E-selectin (Homo sapiens) (UniProt P16581)
The assay is described as follows: BSK_3C_Eselectin: BioMAP Diversity Plus: 3C Assay for Eselectin Biomarker Activity (AID 2283015).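 Further: cell surface E-selectin protein quantified by ELISA 24 h after dosing.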 The following applies: primary human endothelial cells (HUVEC); actives raise or lower the signal. In outline: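 Human vascular endothelium from umbilical vein is exposed to test chemicals for 24 h. E-selectin levels are read by ELISA and compared with DMSO controls.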

Read-out in assay [3]: Interleukin-1 alpha (IL1a), IL1A (gene 3552)
The assay is described as follows: BSK_BE3C_IL1a: BioMAP Diversity Plus: BE3C Assay for Interleukin-1 alpha (IL1a) Biomarker Activity (AID 2283016). The following applies: primary human bronchial epithelial cells; actives raise or lower the signal. In outline:
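Cultures of primary human bronchial epithelial cells receive test chemical. After 24 h, IL-1a is quantified by ELISA, while parallel wells are fixed in TCA and SRB-stained for total protein. Changes in either direction are fitted relative to DMSO.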

Read-out in assay [4]: Monocyte Chemoattractant Protein-1 (MCP1), CCL2 (gene 6347)
The assay is described as follows: BSK_3C_MCP1: BioMAP Diversity Plus: 3C Assay for Monocyte Chemoattractant Protein-1 (MCP1) Biomarker Activity (AID 2283017). The following applies: primary human endothelial cells (HUVEC); actives raise or lower the signal. The procedure, abridged: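 Endothelial cells from human umbilical vein are dosed with chemical, cultured 24 h, then assayed for MCP-1 by ELISA; both increases and decreases are modelled against DMSO controls.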

Read-out in assay [5]: Monocyte Chemoattractant Protein-1 (MCP1), CCL2 (gene 6347)
The assay is described as follows: BSK_4H_MCP1: BioMAP Diversity Plus: 4H Assay for Monocyte Chemoattractant Protein-1 (MCP1) Biomarker Activity (AID 2283018). The following applies: primary human endothelial cells (HUVEC); actives raise or lower the signal. The procedure, abridged: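 Readout: MCP-1 ELISA on compound-treated HUVEC, sampled 24 h post-dosing. Baseline and negative control DMSO; bidirectional fit. Overt toxicity checked alongside by sulforhodamine B protein staining at time of biomarker measurement.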

Read-out in assay [6]: Human Leukocyte Antigen - DR isotype (HLADR), HLA-DRA (gene 3122)
The assay is described as follows: BSK_3C_HLADR: BioMAP Diversity Plus: 3C Assay for Human Leukocyte Antigen - DR isotype (HLADR) Biomarker Activity (AID 2283019).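 On outcome: ELISA of cell-surface HLA-DR on HUVEC 24 h after dosing.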 The following applies: primary human endothelial cells (HUVEC); actives raise or lower the signal. The procedure, abridged:
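Endothelial cells from human umbilical vein are treated with test chemical; after 24 h, HLA-DR levels are measured by ELISA. Data are fitted in both directions using DMSO as the baseline.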

Read-out in assay [7]: Interleukin-8 (IL8), CXCL8 (gene 3576)
The assay is described as follows: BSK_3C_IL8: BioMAP Diversity Plus: 3C Assay for Interleukin-8 (IL8) Biomarker Activity (AID 2283020). The following applies: primary human endothelial cells (HUVEC); actives raise or lower the signal. The procedure, abridged:
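Human vascular endothelial cells (umbilical vein) in the 3C system; IL-8 level detected by ELISA at 24 h post-dose, with DMSO as baseline.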

Read-out in assay [8]: Monokine induced gamma interferon (MIG), CXCL9 (gene 4283)
The assay is described as follows: BSK_3C_MIG: BioMAP Diversity Plus: 3C Assay for Monokine induced gamma interferon (MIG) Biomarker Activity (AID 2283021). To be noted: primary human endothelial cells (HUVEC); actives raise or lower the signal. In outline:
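After 24 h of treatment, human umbilical vein endothelial cultures (3C system) had their MIG biomarker level determined by ELISA, with DMSO serving as negative control.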

A short description of assay [9]: BSK_3C_SRB: Viability Assessment in the BioMAP Diversity Plus: 3C Assay (AID 2283023).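 Further: fitted both ways against DMSO so a hit may be signal rise or drop.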 The following applies: primary human endothelial cells (HUVEC). The procedure, abridged:
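Cells were dosed with chemical, cultured 24 h, fixed with 10% TCA, stained with 0.1% SRB and read at 560 nm. Human umbilical vein endothelium was used; DMSO served as negative control and baseline.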

Read-out in assay [10]: Matrix Metallopeptidase 1 (MMP1), MMP1 (gene 4312)
Kind of assay: BSK_BE3C_MMP1: BioMAP Diversity Plus: BE3C Assay for Matrix Metallopeptidase 1 (MMP1) Biomarker Activity (AID 2283024). To be noted: primary human bronchial epithelial cells; actives raise or lower the signal. In outline:
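Dose cells, wait 24 h, run MMP1 ELISA; cells are human bronchial epithelial primaries. Both increases and decreases relative to DMSO counted.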

Assay [11] in a line: BSK_3C_Vis: BioMAP Diversity Plus: 3C Assay for Morphology Visualization (AID 2283025).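 Further: fitted both ways so gain or loss versus DMSO counts.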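 On AC50: light microscopy image of cell morphology used as background control.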 The following applies: primary human endothelial cells (HUVEC). In outline:
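Endothelial cells from human umbilical vein were treated with test chemicals for 24 h and inspected by light microscopy for changes in cell conformation.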

Assay [12] is described as follows: BSK_4H_SRB: Viability Assessment in the BioMAP Diversity Plus: 4H Assay (AID 2283027).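 Further: cells exposed to compound for 24 h before staining.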 The following applies: primary human endothelial cells (HUVEC). The procedure, abridged:
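Absorbance at 560 nm of SRB-stained total protein served as the viability read-out in confluent primary human umbilical vein endothelium 24 h after chemical treatment. Curves were fitted bidirectionally against DMSO as negative control.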

Assay [13] is described as follows: BSK_BE3C_SRB: Viability Assessment in the BioMAP Diversity Plus: BE3C Assay (AID 2283028).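 On AC50: fitted both ways so AC50 may mark signal gain or loss versus DMSO.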 To be noted: primary human bronchial epithelial cells. The procedure, abridged:
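Overt cytotoxicity was assessed as total protein in confluent human primary bronchial epithelial cultures 24 h after chemical addition, using 0.1% sulforhodamine B staining read at 560 nm.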

Read-out in assay [14]: Thrombomodulin, THBD (gene 7056)
Kind of assay: BSK_3C_Thrombomodulin: BioMAP Diversity Plus: 3C Assay for Thrombomodulin Biomarker Activity (AID 2283029). To be noted: primary human endothelial cells (HUVEC); actives raise or lower the signal. The procedure, abridged: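 Thrombomodulin ELISA, human primary HUVEC, 24 h post-dose; data fitted in both directions relative to DMSO.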

Read-out in assay [15]: Urokinase-type plasminogen activator receptor (uPAR), PLAUR (gene 5329)
The assay is described as follows: BSK_4H_uPAR: BioMAP Diversity Plus: 4H Assay for Urokinase-type plasminogen activator receptor (uPAR) Biomarker Activity (AID 2283030). The following applies: primary human endothelial cells (HUVEC); actives raise or lower the signal. The procedure, abridged: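 Chemicals are dosed onto human vascular endothelial primary cells (umbilical vein). After 24 h, uPAR is read by ELISA. Gain or loss of signal is fitted relative to DMSO.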

Read-out in assay [16]: Vascular endothelial growth factor receptor 2 (Homo sapiens) (UniProt P35968)
Kind of assay: BSK_4H_VEGFRII: BioMAP Diversity Plus: 4H Assay for Vascular endothelial growth factor receptor 2 (VEGFR2) Biomarker Activity (AID 2283031). The following applies: primary human endothelial cells (HUVEC); actives raise or lower the signal. In outline:
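VEGFRII levels on human vascular endothelial primary cells were determined by ELISA at 24 hours post-dosing, with gain- or loss-of-signal fitted against DMSO controls.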

Assay [17] has as its target human Vitamin D Receptor (VDR), VDR (gene 7421) (UniProt P11473). The assay is described as follows: ATG_VDR_TRANS: Attagene TRANS-FACTORIAL HepG2 Assay for human Vitamin D Receptor (VDR) (AID 2283022; active means hit-call score of the fitted dose curve at least 0.9, where 1 is the maximum). The procedure, abridged: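 Fluorescence of labelled reporter cDNA fragments, resolved by capillary electrophoresis, gives mRNA induction after 24 h treatment of HepG2 cells carrying transfected Gal4-fusion reporter units. Activity is fitted in the positive direction with DMSO as baseline.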

Read-out in assay [18]: Pselectin, SELP (gene 6403)
The assay is described as follows: BSK_4H_Pselectin: BioMAP Diversity Plus: 4H Assay for Pselectin Biomarker Activity (AID 2283026). To be noted: primary human endothelial cells (HUVEC); actives raise or lower the signal. The procedure, abridged:
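Human vascular endothelium from umbilical vein; P-selectin measured by ELISA at 24 h post-dose, with cytotoxicity checked by sulforhodamine B total-protein staining in parallel cultures (0.1% SRB after 10% TCA fixation, read at 560 nm).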

Assay [19] has as its target human Thyroid Receptor alpha (THRa1), THRA (gene 7067) (UniProt P10827). The assay is described as follows: ATG_THRa1_TRANS: Attagene TRANS-FACTORIAL HepG2 Assay for human Thyroid Receptor alpha (THRa1) (AID 2283014; active means hit-call score of the fitted dose curve at least 0.9, where 1 is the maximum). The procedure, abridged: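 First, HepG2 cells receive multiple GAL4-UAS reporter units and the chimeric receptor. They are then dosed for 24 h, after which RNA is reverse-transcribed, amplified, labelled, HpaI-cut and sized by capillary electrophoresis; gain relative to DMSO is scored.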

Results filed as inconclusive are left out. The source made the active and inactive calls. How the source made its calls, unless noted: active means hit-call score of the fitted dose curve at least 0.9, where 1 is the maximum; inactive means score below 0.9.

Sequence of E-selectin (Homo sapiens) (P16581 whole entry, looked up): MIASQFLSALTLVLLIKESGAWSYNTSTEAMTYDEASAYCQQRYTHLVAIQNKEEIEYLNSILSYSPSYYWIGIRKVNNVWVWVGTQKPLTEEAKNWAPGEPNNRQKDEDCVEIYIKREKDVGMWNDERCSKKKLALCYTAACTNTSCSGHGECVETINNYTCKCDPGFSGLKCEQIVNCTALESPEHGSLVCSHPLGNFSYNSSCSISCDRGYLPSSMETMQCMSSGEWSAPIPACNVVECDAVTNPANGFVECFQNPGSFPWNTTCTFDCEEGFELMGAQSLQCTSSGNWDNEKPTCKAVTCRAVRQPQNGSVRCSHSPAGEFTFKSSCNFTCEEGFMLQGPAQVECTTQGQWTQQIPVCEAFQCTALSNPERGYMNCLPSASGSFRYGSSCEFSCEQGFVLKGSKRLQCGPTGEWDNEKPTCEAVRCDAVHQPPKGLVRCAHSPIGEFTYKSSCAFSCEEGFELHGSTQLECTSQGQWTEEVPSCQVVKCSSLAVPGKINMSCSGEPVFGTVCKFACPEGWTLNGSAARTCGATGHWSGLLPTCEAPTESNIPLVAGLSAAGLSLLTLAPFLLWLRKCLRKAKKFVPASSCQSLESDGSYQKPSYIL
Sequence of human Vitamin D Receptor (VDR), VDR (gene 7421) (P11473 whole entry, looked up, the tested form may be a part): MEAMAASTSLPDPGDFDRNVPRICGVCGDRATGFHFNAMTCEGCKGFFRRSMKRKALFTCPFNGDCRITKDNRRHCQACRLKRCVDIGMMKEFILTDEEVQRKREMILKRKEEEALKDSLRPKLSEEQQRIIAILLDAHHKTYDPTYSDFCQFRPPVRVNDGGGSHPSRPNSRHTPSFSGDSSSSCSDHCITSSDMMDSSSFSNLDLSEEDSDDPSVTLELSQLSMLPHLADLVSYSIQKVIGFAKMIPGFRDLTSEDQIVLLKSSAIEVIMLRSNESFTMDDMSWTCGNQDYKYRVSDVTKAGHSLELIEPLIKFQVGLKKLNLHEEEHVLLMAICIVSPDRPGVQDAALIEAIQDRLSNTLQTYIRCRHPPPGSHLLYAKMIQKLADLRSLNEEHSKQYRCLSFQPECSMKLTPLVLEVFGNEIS
Sequence of human Thyroid Receptor alpha (THRa1), THRA (gene 7067) (P10827 whole entry, looked up, the tested form may be a part): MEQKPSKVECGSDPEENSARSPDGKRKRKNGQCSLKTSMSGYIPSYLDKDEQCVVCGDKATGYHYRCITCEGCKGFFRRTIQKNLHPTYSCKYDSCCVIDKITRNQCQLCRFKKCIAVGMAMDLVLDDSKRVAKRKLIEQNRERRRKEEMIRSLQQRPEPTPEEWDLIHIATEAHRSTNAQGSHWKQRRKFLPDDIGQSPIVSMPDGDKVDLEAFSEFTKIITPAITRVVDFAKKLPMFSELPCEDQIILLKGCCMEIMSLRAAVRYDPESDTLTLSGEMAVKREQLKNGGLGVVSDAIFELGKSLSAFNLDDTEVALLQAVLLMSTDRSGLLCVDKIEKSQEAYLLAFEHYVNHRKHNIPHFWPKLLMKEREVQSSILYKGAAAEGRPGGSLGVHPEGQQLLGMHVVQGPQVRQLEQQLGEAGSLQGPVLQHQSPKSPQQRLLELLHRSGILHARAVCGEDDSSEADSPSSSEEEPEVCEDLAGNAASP

Turning to `CCCCCOC(=O)c1ccccc1C(=O)OCCCCC`, the result in assay [1], in assay [2], in assay [3], in assay [4], in assay [5] and in assay [7] was inactive. Besides, the result in assay [8], in assay [10], in assay [12], in [13], in assay [14] and in assay [15] was inactive. The outcome in assay [16] was inactive. Besides, the results for the concentration at half-maximal activity (AC50) in assay [6], in [9] and in assay [11] were 20 µM (active), 32.2 µM (active) and 39 µM (active), respectively.
With `Cc1ccc(N=C=O)cc1N=C=O`, the outcome in assay [2], in assay [3], in assay [4], in assay [5], in [6] and in [7] was inactive. The outcome in assay [8], in assay [17], in assay [9], in [10], in assay [11] and in assay [18] was inactive. For the same molecule, the result in assay [12], in assay [13], in [14], in [15] and in assay [16] was inactive.
On to `CCOc1cccc(C2(N3CCN(c4ccccc4)CC3)CCC(C)CC2)c1` (stereo not given), for which the outcome in assay [1], in assay [2], in assay [3], in assay [4], in [5] and in [6] was inactive. Also, the outcome in assay [7], in assay [8], in assay [17], in assay [9], in assay [10] and in assay [11] was inactive. Moreover, the outcome in [12], in assay [13], in [14], in assay [15] and in [16] was inactive.
For `O=C(N[C@H](c1ccccc1)[C@@H]1CN2CCC1CC2)c1c(Cl)ccc(C(F)(F)F)c1Cl`, the outcome in [1], in [2], in assay [5], in assay [6], in [8] and in [17] was inactive. Also, the outcome in assay [18], in assay [12] and in assay [16] was inactive. Further, the AC50 (usually the concentration giving half of the maximal activity seen) was 44.5 µM (active) in [3]; 14.3 µM (active) in [4]; 19 µM (active) in assay [7]; 29.7 µM (active) in [9]; 44.2 µM (active) in assay [10]; 14.5 µM (active) in [11]. Besides, the AC50 in assay [13] is 27.4 µM (active); in assay [14], 29.7 µM (active); in assay [15], 17.3 µM (active).
As to `CC(C)N(Cc1ccccc1)C(=O)C(C)(C)C`, the molecule was called inactive in assay [1], in [2], in assay [3], in assay [4], in assay [5] and in assay [6]. Besides, the result in [7], in assay [8], in [17], in [9], in [10] and in assay [11] was inactive. In addition, the result in assay [18], in assay [12], in assay [13], in assay [14], in assay [15] and in assay [16] was inactive.
Turning to `COP(=S)(OC)SCN1C(=O)c2ccccc2C1=O`, the call in [1], in assay [2], in assay [3], in assay [4], in assay [5] and in assay [6] was inactive. The outcome in assay [7], in [8], in assay [9], in [10], in assay [11] and in assay [18] was inactive. For the same molecule, the result in [12], in assay [13], in assay [14], in assay [15] and in assay [16] was inactive.
As to `O=P(OCCCl)(OCCCl)OCCCl`, the molecule was called inactive in [19], in assay [2], in [3], in assay [4], in [5] and in [6]. Further, the outcome in [7], in assay [8], in assay [9], in [10], in assay [11] and in assay [18] was inactive. For the same molecule, the result in [12], in assay [13], in [14], in assay [15] and in assay [16] was inactive.
